Compound activity from PubChem.
Rows were chosen to be rich in hits. Some 2.4% of all compounds tested hit in one or more screens of this group.
M1 ag – activates human CHRM1 receptor | P11229 | CHO-K1 hM1, Fluo-8 calcium fluorescence, agonist mode; 0% DMSO, 100% acetylcholine EC100 | activation, % at 3 µM | 360,000 compounds, 0.33% hits | AID 588814;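 active means activation above the run's mean compound activation plus 3 SD, cut at about 16% in these data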;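 further: peak over basal fluorescence ratio within a 140 s kinetic read after compound addition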
Target sequence (P11229 whole entry, looked up): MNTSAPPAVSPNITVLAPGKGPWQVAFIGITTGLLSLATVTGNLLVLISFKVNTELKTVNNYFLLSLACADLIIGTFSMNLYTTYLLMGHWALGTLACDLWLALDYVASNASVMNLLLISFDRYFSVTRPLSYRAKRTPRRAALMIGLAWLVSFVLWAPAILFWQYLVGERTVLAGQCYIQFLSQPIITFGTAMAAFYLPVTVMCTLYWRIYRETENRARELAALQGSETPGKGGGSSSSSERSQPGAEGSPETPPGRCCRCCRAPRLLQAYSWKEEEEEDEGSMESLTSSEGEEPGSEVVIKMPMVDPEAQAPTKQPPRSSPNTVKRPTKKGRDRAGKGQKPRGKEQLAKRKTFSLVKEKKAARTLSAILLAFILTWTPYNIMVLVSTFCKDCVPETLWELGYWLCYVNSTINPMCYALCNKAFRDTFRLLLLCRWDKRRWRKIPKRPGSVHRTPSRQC
M1 ag parental – counter-screen for M1 agonists: effect in parental CHO-K1 cells. Fluo-8 calcium fluorescence; scaled to maximal ATP response, vehicle zero. AID 602248. 360,000 compounds, 0.48% hits. activation, % at 3 µM; in the data active means activation above about 15%;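 further: untransfected CHO-K1 host cells lacking M1 receptor as counterscreen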
M1 PAM – positive allosteric modulators of human M1 muscarinic receptor | AID 588819 | CHO-K1 hM1, Fluo-8 calcium fluorescence, ACh EC20; 0% = ACh EC20, 100% = maximal ACh | P11229 | 360,000 compounds, 0.088% hits | activation, % at 3 µM; in the data active means activation above about 19%, passing the limit was not always enough
CHO-K1 Ca antag – M1 antagonist counterscreen hit in parental CHO-K1 cells; ATP-induced calcium, Fluo-8 fluorescence; inhibition, % at 3 µM; 360,000 compounds, 0.6% hits; AID 602250;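 active means inhibition above a per-plate cutoff, the plate's mean sample inhibition plus 3 SD, cut at about 24% in these data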
CHO-K1 Ca PAM – M1 PAM counterscreen hit in parental CHO-K1 cells. AID 602247. ATP EC20, Fluo-8 calcium fluorescence; 0% at ATP EC20, 100% at ATP max. 360,000 compounds, 0.02% hits. activation, % at 3 µM;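 active means activation above the run cutoff, the mean activation of all test compounds plus 3 SD, cut at about 40% in these data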;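 further: peak over basal fluorescence ratio in a 140 s read after ATP addition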
M1 antag – blocks human M1 muscarinic receptor; inhibition, % at 3 µM; 360,000 compounds, 1.3% hits; CHO-K1 hM1, Fluo-8 calcium fluorescence, ACh EC80 antagonist;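 active means percent inhibition above its own plate's cutoff, namely the mean of that plate's compound wells plus 3 SD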;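 further: peak over basal fluorescence ratio during 140 s after agonist addition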
Large screens that a line does not name were inactive.

CCCCC(=O)Nc1ccc(C(=O)NCc2ccncc2)cc1	CHO-K1 Ca antag 25.1
CCOc1cc(/C=C(\C#N)C(=O)NCc2cccnc2)ccc1O	CHO-K1 Ca antag 32
COC(=O)c1ccc(S(=O)(=O)c2ccccc2)c(N)c1	none
NC(=O)c1ccc[n+]([C@H]2O[C@@H](COP(=O)([O-])OP(=O)(O)OC[C@H]3O[C@@H](n4cnc5c(N)ncnc54)[C@H](O)[C@@H]3O)[C@H](O)[C@@H]2O)c1	M1 ag 27.4, M1 ag parental 26.6
Cc1cc(N2CCCC2)c(F)cc1/C=C\[N+](=O)[O-]	M1 ag 28, M1 ag parental 25, CHO-K1 Ca antag 28
O=C(CCl)NN=C(c1ccccc1)c1ccccc1	none
Cn1cnnc1SCC(=O)Nc1ccc2ccccc2c1	none
O=C(Nc1ccnn1C1CCN(C2CCOCC2)CC1)c1cccc(F)c1	none
COc1ccc(C(=O)N/N=C(\C)CC(=O)Nc2cccc(C(F)(F)F)c2)cc1	none
Cc1ccc(NS(=O)(=O)c2ccc(-n3cccn3)cc2)cc1Cl	none
C(#Cc1ccccc1)C[N+]1(CC#Cc2ccccc2)CCCC1	M1 antag 39.3
O=C(CN1C(=O)/C(=C/c2ccc(Cl)cc2)SC1=S)NC1C=CS(=O)(=O)C1 (stereo not given)	none
CCCCCCCCCCOC(=O)Cn1c(COc2ccccc2OC)[n+](C)c2ccccc21	M1 ag 21, M1 ag parental 17, CHO-K1 Ca antag 29, M1 antag 69
CCN(c1ccc(NC(=O)COC(=O)c2ccc(S(=O)(=O)N3CCCC3)cc2)cc1)C(C)C	M1 antag 68
N#Cc1cc(C(=O)c2ccccc2O)cn(-c2nccs2)c1=O	M1 ag 45, M1 ag parental 72, CHO-K1 Ca antag 25
CCCCN(CCCC)/C(N)=N/c1nc(C)cc(C)n1	none
CCCNC(=O)CN1C(=O)NC(CCSC)C1=O (stereo not given)	none
Cc1nn(Cc2ccccc2)c(Cl)c1/C=C/C(=O)OCC(=O)NC(C)C(C)C (stereo not given)	none
CC(C)Oc1cccc(C(=O)C2CCCN(Cc3cnc(N4CCCC4)s3)C2)c1 (stereo not given)	none
CCc1nc(CN2CCCC(C(=O)c3ccc4c5c(cccc35)CC4)C2)c(C)[nH]1 (stereo not given)	CHO-K1 Ca antag 25
O=[N+]([O-])c1ccc(Cl)c(CN2CCN(c3ncccn3)CC2)c1	none
CN(c1ccccc1)S(=O)(=O)c1cccc(NC(=O)c2ccncc2)c1	M1 ag parental 15
C=CCN(C(=O)CCC(=O)Nc1cc(C)on1)C(C(=O)NC1CCCC1)c1cccnc1 (stereo not given)	CHO-K1 Ca antag 23.8
FC(F)Sc1ccc(-n2c(-c3ccc(Cl)cc3)c[n+]3c2CCC3)cc1	M1 antag 61
COC(=O)[C@@H](NC(=O)c1ccccc1OC1CCN(S(C)(=O)=O)CC1)C(C)C	M1 antag 62
Cc1ccc(SC[C@H](c2ccccc2)N2CCN(C)CCC2=O)cc1	M1 antag 33
Cn1c(CCN2CCOCC2)nc2cc(NC(=O)COc3ccccc3)ccc21	CHO-K1 Ca antag 25.7
COC(=O)CCc1c(C)[nH]c(=S)[nH]c1=O	M1 PAM 21
COc1ccccc1NC(=O)CN(c1ccccc1C)S(C)(=O)=O	none
Cc1ccc2[nH]c(C(=O)N3CCCCC3)cc2c1	none
O=C(NCc1cccc(C(F)(F)F)c1)C1CC(c2ccccc2C(F)(F)F)=NO1 (stereo not given)	none
Cc1ccc(OC(C)C(=O)N2CCc3ccccc32)c([N+](=O)[O-])n1 (stereo not given)	none
Nc1nc(NCCN2CCOCC2)nc(NCc2ccccc2)c1[N+](=O)[O-]	none
COC(=O)c1cc(C(=O)OCC(=O)NC(=O)c2ccccc2)cc([N+](=O)[O-])c1	M1 antag 28
CCNC(=O)NC(=O)C(C)OC(=O)CNS(=O)(=O)c1c(Cl)cc(Br)cc1Cl (stereo not given)	none
COCCn1cnc2c1c(=O)n(Cc1ccc(C#N)cc1)c(=O)n2Cc1ccccc1	none
CNS(=O)(=O)c1cccc(C(=O)OCc2cc(=O)oc3c(C)c(O)ccc23)c1	M1 ag parental 15.4
COCCNc1nc(NCc2ccccc2OC)c2sccc2n1	none
c1ccc(COc2ccccc2CNC23CC4CC(CC(C4)C2)C3)cc1	none
O=C(NCC1CCCO1)c1cccc2c1C(=O)c1ccc(N3CCC(Cc4ccccc4)CC3)cc1S2(=O)=O (stereo not given)	M1 ag 17, M1 ag parental 17, M1 antag 38
CCOCCOC(=O)C1=C(C)NC(=O)NC1c1cc2c(cc1Br)OCO2 (stereo not given)	none
COc1cccc(CN2CCC2(C)C(=O)Nc2cccc(Oc3ccccc3)c2)c1OC (stereo not given)	none
CC(=O)c1cn(CCOc2ccccc2C)c2ccccc12	M1 antag 33
